# Results filed as inconclusive are left out. Activity calls are given as the source filed them. Unless noted, the limit is not given here; nearly all actives have AC50 up to about 30 µM.
# How the values were obtained:
# [1] = growth inhibition of DIPG glioma cells, dose response, cell-based, SU-DIPG-XIII, MIPE4.0, CellTiter-Glo, qHTS (AID 1347061; cut-off not given, nearly all actives have AC50 up to about 37 µM;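 also: cells exposed to compound for 48 hours before readout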); conditions: SU-DIPG-XIII viability, CellTiter-Glo ATP luminescence
# [2] = growth inhibition of DIPG glioma cells, dose response, cell-based, JHH-DIPG-1, MIPE4.0, CellTiter-Glo, qHTS (AID 1347062; cut-off not given, nearly all actives have AC50 up to about 27 µM); conditions: JHH-DIPG-1 viability, CellTiter-Glo ATP luminescence
# [3] = growth inhibition of DIPG glioma cells, dose response, cell-based, SU-DIPG-IV, MIPE4.0, CellTiter-Glo, qHTS (AID 1347063); conditions: SU-DIPG-IV viability, CellTiter-Glo ATP luminescence;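 also: compound exposure lasted 48 hours before the viability readout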
# [4] = SU-DIPG-VI glioma cell viability, MIPE4.0 library, CellTiter-Glo luminescence, qHTS (AID 1347066); conditions: CellTiter-Glo ATP luminescence;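 also: cells exposed to compound for 48 hours before readout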
# [5] = tested on: Hepatitis C virus NS3 helicase; assay: HCV NS3 helicase inhibitors, primary screen, biochemical, fluorescence polarization, LOPAC1280 library (AID 687035; in the data active = inhibition above about 37%); conditions: Purified HCV NS3 helicase, Cy5-dT15 ssDNA binding fluorescence polarization; stronger effect = higher value; concentration not given here
# [6] = Cy5 fluorescence quenching or enhancement artefacts, artefact control for HCV NS3 helicase inhibitor project, biochemical, LOPAC1280 (AID 687037; call rule not given here); conditions: Cy5-DNA-NS3h complex fluorescence interference counterscreen
# [7] = target: ATP-dependent translocase ABCB1 (Homo sapiens) (UniProt P08183); assay: MDR1 (ABCB1) efflux transporter inhibition, cell-based (AID 377; in the data active = fluorescence slope change above about 50%); conditions: MDR1-expressing cells, fluorescent substrate accumulation slope; stronger effect = higher value; concentration not given here
# ATP-dependent translocase ABCB1 (Homo sapiens), sequence (P08183 whole entry, looked up): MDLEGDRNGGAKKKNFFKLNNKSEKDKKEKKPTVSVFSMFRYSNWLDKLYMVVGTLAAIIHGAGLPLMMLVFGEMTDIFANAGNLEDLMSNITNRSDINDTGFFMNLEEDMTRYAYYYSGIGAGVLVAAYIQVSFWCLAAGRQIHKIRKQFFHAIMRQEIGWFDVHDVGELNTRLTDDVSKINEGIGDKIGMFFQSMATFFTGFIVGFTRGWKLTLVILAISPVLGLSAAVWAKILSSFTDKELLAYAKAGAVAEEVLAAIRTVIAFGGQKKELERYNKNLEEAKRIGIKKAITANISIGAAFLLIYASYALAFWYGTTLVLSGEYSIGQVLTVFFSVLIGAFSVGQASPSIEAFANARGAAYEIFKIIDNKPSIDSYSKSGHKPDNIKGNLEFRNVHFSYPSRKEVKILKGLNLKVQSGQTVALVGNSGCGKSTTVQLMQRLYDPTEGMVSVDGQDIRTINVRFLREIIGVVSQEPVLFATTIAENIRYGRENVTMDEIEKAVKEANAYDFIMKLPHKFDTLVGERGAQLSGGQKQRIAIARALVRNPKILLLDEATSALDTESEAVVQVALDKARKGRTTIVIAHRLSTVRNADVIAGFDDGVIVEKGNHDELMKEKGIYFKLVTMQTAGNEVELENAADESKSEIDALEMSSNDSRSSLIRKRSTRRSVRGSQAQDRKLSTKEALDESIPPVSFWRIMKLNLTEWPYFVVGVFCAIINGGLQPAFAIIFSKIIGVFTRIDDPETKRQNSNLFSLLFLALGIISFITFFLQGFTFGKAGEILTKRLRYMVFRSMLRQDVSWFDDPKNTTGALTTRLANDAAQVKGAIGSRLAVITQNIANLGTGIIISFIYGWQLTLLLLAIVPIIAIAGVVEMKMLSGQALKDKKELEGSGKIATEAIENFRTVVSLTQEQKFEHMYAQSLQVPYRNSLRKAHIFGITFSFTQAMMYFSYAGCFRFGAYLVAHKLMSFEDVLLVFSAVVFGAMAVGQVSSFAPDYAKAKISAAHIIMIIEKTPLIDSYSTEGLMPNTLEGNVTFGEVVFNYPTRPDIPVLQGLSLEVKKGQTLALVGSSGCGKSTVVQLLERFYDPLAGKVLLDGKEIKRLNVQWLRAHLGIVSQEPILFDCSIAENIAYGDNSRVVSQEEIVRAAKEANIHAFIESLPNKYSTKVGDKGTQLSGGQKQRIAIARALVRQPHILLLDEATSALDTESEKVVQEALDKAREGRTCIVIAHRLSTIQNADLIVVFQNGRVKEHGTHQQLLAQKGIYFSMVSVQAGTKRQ
# [8] = growth inhibition of DIPG glioma cells, dose response, cell-based, SU-DIPG-XVII, MIPE5.0, CellTiter-Glo, qHTS (AID 1347060; cut-off not given, nearly all actives have AC50 up to about 26 µM;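 as to AC50: cells exposed to compound for 48 hours before viability readout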); conditions: SU-DIPG-XVII viability, CellTiter-Glo ATP luminescence
# [9] = viability loss in pontine glioma line – cell-based, SU-DIPG-XXV, MIPE5.0, CellTiter-Glo, qHTS, dose response (AID 1347065; cut-off not given, nearly all actives have AC50 up to about 26 µM;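 also: cells exposed to compound for 48 hours before ATP readout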); conditions: CellTiter-Glo ATP luminescence
# [10] = SU-DIPG-XXV glioma cell viability, MIPE5.0 library, qHTS (AID 1347068; cut-off not given, nearly all actives have IC50 up to about 30 µM)
# [11] = growth inhibition of DIPG glioma cells, dose response, cell-based, SU-DIPG-XIII, MIPE5.0, CellTiter-Glo, qHTS (AID 1347064; cut-off not given, nearly all actives have AC50 up to about 23 µM); conditions: SU-DIPG-XIII viability, CellTiter-Glo ATP luminescence
# [12] = LFS_MB_P medulloblastoma growth inhibition, cell-based, chromothripsis tumors, cisplatin or BGB combos (AID 1671449; in the data active = inhibition above about 80%;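 also: cells exposed for 96 hours; 0% = vehicle DMSO and 100% = killing by high DMSO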); conditions: LFS_MB_P medulloblastoma cells
# [13] = HDN33 neuroblastoma growth inhibition, cell-based, chromothripsis tumors, cisplatin or BGB combos (AID 1671450; in the data active = inhibition above about 80%;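 also: cells exposed to compound for four days; 0% = vehicle DMSO and 100% = cell killing by high DMSO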); conditions: HDN33 neuroblastoma cells, stronger effect = higher value
# [14] = ICB984 medulloblastoma cell growth inhibition, synergistic combos for chromothripsis tumors, cisplatin or BGB combos (AID 1671451; call rule not given here;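 also: cells exposed for 96 hours before readout; 0% = vehicle DMSO and 100% = killing by high DMSO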); conditions: ICB984 medulloblastoma cells, drug combinations, stronger effect = higher value
# [15] = LFS_MB_1R medulloblastoma cell growth inhibition, synergistic combos for chromothripsis tumors, cisplatin or BGB combos (AID 1671452; in the data active = inhibition above about 80%;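 also: cells exposed for 96 hours before readout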); conditions: LFS_MB_1R medulloblastoma cells, stronger effect = higher value
# [16] = HTB85 osteosarcoma cell growth inhibition, synergistic combos for chromothripsis tumors, BGB or cisplatin IC20 combos (AID 1671453; in the data active = inhibition above about 80%;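 also: cells exposed for 96 hours before readout; 0% = vehicle DMSO and 100% = high DMSO killing control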); conditions: HTB85 osteosarcoma cells, drug combinations, stronger effect = higher value
# [17] = MDA-MB-436 breast carcinoma cell growth inhibition, synergistic combos for chromothripsis tumors, BGB or cisplatin combos (AID 1671458; call rule not given here;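 also: cells exposed for 96 hours; 0% = vehicle DMSO and 100% = killing by high DMSO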); conditions: MDA-MB-436 breast carcinoma growth inhibition, drug combinations, stronger effect = higher value
# [18] = growth inhibition of BT084 medulloblastoma cells, cell-based, ICGC_MB145, cisplatin and BGB IC40 combos (AID 1671461; in the data active = inhibition above about 80%;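 also: cells exposed to drugs for 96 hours; 0% = vehicle DMSO and 100% = high DMSO full killing control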); conditions: drug combinations, stronger effect = higher value
# [19] = growth inhibition of RCMB18 medulloblastoma cells, cell-based, cisplatin and BGB IC40 combos (AID 1671462; in the data active = inhibition above about 80%;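 also: cells exposed to compound for four days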); conditions: stronger effect = higher value
# [20] = growth inhibition of CRL1545 osteosarcoma cells, cell-based, cisplatin and BGB IC20 combos (AID 1671464; in the data active = inhibition above about 80%;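 also: cells exposed to compound for 96 hours before readout; 0% = vehicle DMSO and 100% = high DMSO killing control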); conditions: stronger effect = higher value
# [21] = measured here: combination with BGB IC40, at 0.05 µM
# [22] = measured here: with BGB IC20 combination, at 0.5 µM
# [23] = measured here: with cisplatin IC20 combination, at 0.5 µM
# [24] = measured here: combination with cisplatin, at 0.5 µM
smiles,measurement,setting,value
COc1ccc(-c2coc3cc(O)ccc3c2=O)cc1,outcome,[1],inactive
same,outcome,[2],inactive
same,outcome,[3],inactive
same,outcome,[4],inactive
C[N+](C)(C)CCO,inhibition,[5],-3% (inactive)
same,fluorescence ratio (interference),[6],1 (inactive)
CC[C@H]1OC(=O)[C@H](C)[C@@H](O[C@H]2C[C@@](C)(OC)[C@@H](O)[C@H](C)O2)[C@H](C)[C@@H](O[C@@H]2O[C@H](C)C[C@H](N(C)C)[C@H]2O)[C@](C)(O)C[C@@H](C)C(=O)[C@H](C)[C@@H](O)[C@]1(C)O,fluorescence slope change,[7],76.3% (active)
same,outcome,[8],inactive
same,outcome,[9],inactive
same,outcome,[10],inactive
COc1cc(/C=C/C(=O)O)ccc1O,outcome,[1],inactive
same,outcome,[2],inactive
same,outcome,[3],inactive
same,outcome,[4],inactive
O=C(O)/C=C/c1ccc(O)c(O)c1,inhibition,[5],0% (inactive)
same,fluorescence ratio (interference),[6],1 (inactive)
same,AC50,[3],20.9 µM (active)
OCC(O)C(O)C(O)CO (centres undefined),outcome,[1],inactive
same,outcome,[2],inactive
same,outcome,[3],inactive
same,outcome,[4],inactive
NC[C@H]1O[C@H](O[C@H]2[C@H](O)[C@@H](O[C@H]3O[C@H](CO)[C@@H](O)[C@H](N)[C@H]3O)[C@H](N)C[C@@H]2N)[C@H](N)C[C@@H]1O,outcome,[8],inactive
same,outcome,[1],inactive
same,outcome,[2],inactive
same,outcome,[3],inactive
same,outcome,[11],inactive
same,outcome,[4],inactive
same,outcome,[10],inactive
OCc1ccccc1O[C@@H]1O[C@H](CO)[C@@H](O)[C@H](O)[C@H]1O,outcome,[8],inactive
same,outcome,[1],inactive
same,outcome,[2],inactive
same,outcome,[3],inactive
same,outcome,[11],inactive
same,outcome,[4],inactive
same,outcome,[10],inactive
COc1ccc(-c2coc3cc(O)cc(O)c3c2=O)cc1,AC50,[8],26.3 µM (active)
same,outcome,[2],inactive
same,outcome,[9],inactive
same,outcome,[4],inactive
CCC(c1ccc(O)cc1)C(CC)c1ccc(O)cc1 (centres undefined),fluorescence slope change,[7],18% (inactive)
same,outcome,[8],inactive
same,outcome,[2],inactive
same,outcome,[11],inactive
same,outcome,[9],inactive
same,outcome,[10],inactive
O=C(CCc1ccc(O)cc1)c1c(O)cc(O)cc1O,inhibition,[5],-4% (inactive)
same,fluorescence ratio (interference),[6],1 (inactive)
same,outcome,[8],inactive
same,outcome,[2],inactive
same,outcome,[11],inactive
same,outcome,[9],inactive
same,outcome,[10],inactive
O=c1cc(-c2ccccc2)oc2cc(O)cc(O)c12,outcome,[1],inactive
same,outcome,[2],inactive
same,outcome,[3],inactive
same,AC50,[9],20.9 µM (active)
same,outcome,[4],inactive
NC(N)=NC(N)=Nc1ccccc1,inhibition,[5],-3% (inactive)
same,fluorescence ratio (interference),[6],1 (inactive)
c1coc(CNc2ncnc3nc[nH]c23)c1,fluorescence slope change,[7],8.8% (inactive)
same,outcome,[8],inactive
same,outcome,[1],inactive
same,outcome,[2],inactive
same,outcome,[3],inactive
same,outcome,[11],inactive
same,outcome,[9],inactive
same,outcome,[4],inactive
same,outcome,[10],inactive
CC[C@H]1OC(=O)[C@H](C)[C@@H](O[C@H]2C[C@@](C)(OC)[C@@H](O)[C@H](C)O2)[C@H](C)[C@@H](O[C@@H]2O[C@H](C)C[C@H](N(C)C)[C@H]2O)[C@](C)(O)C[C@@H](C)/C(=N\OCOCCOC)[C@H](C)[C@@H](O)[C@]1(C)O,outcome,[1],inactive
same,outcome,[2],inactive
same,outcome,[3],inactive
same,outcome,[4],inactive
Cc1cc(O)c2c(c1)C(=O)c1cccc(O)c1C2=O,outcome,[8],inactive
same,outcome,[1],inactive
same,outcome,[3],inactive
same,outcome,[11],inactive
same,outcome,[9],inactive
same,outcome,[10],inactive
NCCCCN=C(N)N,fluorescence slope change,[7],53.1% (active)
same,inhibition,[5],1% (inactive)
same,fluorescence ratio (interference),[6],1 (inactive)
NCCCS(=O)(=O)O,inhibition,[5],-1% (inactive)
same,fluorescence ratio (interference),[6],1 (inactive)
O=C(O)c1cc2cc(F)ccc2[nH]1,inhibition,[5],-2% (inactive)
same,fluorescence ratio (interference),[6],1 (inactive)
NCCSSCCN,inhibition,[5],-2% (inactive)
same,fluorescence ratio (interference),[6],1 (inactive)
Cn1c(=O)[nH]c2ncn(C)c2c1=O,inhibition,[5],-3% (inactive)
same,fluorescence ratio (interference),[6],1 (inactive)
CN1CCc2c(c3ccccc3n2Cc2ccccc2)C1,fluorescence slope change,[7],70.9% (active)
CC(CN(C)C)CN1c2ccccc2Sc2ccccc21 (centres undefined),fluorescence slope change,[7],102% (active)
NCCCCN,inhibition,[5],-3% (inactive)
same,fluorescence ratio (interference),[6],0.9 (inactive)
COC(=O)[C@H]1[C@H]2C[C@H]3c4[nH]c5ccccc5c4CCN3C[C@H]2CC[C@@H]1O,inhibition,[5],0% (inactive)
same,fluorescence ratio (interference),[6],1 (inactive)
NC1(C(=O)O)CC1,inhibition,[5],-2% (inactive)
same,fluorescence ratio (interference),[6],1 (inactive)
CN1CCc2cccc3c2C1Cc1ccc(O)c(O)c1-3 (centres undefined),inhibition,[5],-6% (inactive)
same,fluorescence ratio (interference),[6],1 (inactive)
COc1c2ccoc2cc2oc(=O)ccc12,inhibition,"[12]; at 0.5 µM, stronger effect = higher value",-22.9% (inactive)
same,inhibition,"[12]; measured here: combination with BGB IC20, at 0.005 µM",-15%
same,inhibition,"[12]; measured here: combination with BGB IC40, at 0.005 µM",-30%
same,inhibition,[12]; [21],3.17%
same,inhibition,"[12]; measured here: combination with cisplatin, at 0.5 µM, stronger effect = higher value",-36.3%
same,inhibition,"[12]; measured here: combination with cisplatin, at 5 µM, stronger effect = higher value",-26.9%
same,inhibition,"[13]; BGB combo, at 5 µM",-4.43%
same,inhibition,[13]; at 0.5 µM,-1.51% (inactive)
same,inhibition,"[13]; cisplatin combo, at 5 µM",-17.2%
same,inhibition,[13]; [22],5%
same,inhibition,[13]; [23],1.07%
same,inhibition,"[13]; single agent, at 5 µM",-13.4%
same,inhibition,"[14]; BGB IC20 combo, at 0.005 µM",-7.99%
same,inhibition,"[14]; BGB IC40 combo, at 0.005 µM",-11.7%
same,inhibition,"[14]; BGB IC40 combo, at 0.05 µM",-24.6%
same,inhibition,[14]; at 0.5 µM,-24.1% (inactive)
same,inhibition,"[14]; cisplatin combo, at 0.05 µM",-24.6%
same,inhibition,"[14]; cisplatin combo, at 0.5 µM",-26.9%
same,inhibition,"[14]; cisplatin combo, at 5 µM",-4.96%
same,inhibition,"[14]; measured here: 5 uM single agent, at 5 µM",-16.8%
same,inhibition,[15]; at 0.5 µM,-1.71% (inactive)
same,inhibition,[15]; [21],-39.8%
same,inhibition,[15]; [24],-31.5%
same,inhibition,"[15]; measured here: combination with cisplatin, at 5 µM",0.408%
same,inhibition,[16]; at 0.5 µM,-23.4% (inactive)
same,inhibition,"[16]; measured here: with BGB IC20, at 0.5 µM",-60.7%
same,inhibition,"[16]; measured here: with BGB IC20, at 5 µM",-19.3%
same,inhibition,"[16]; measured here: with cisplatin IC20, at 0.5 µM",-7.94%
same,inhibition,"[16]; measured here: with cisplatin IC20, at 5 µM",10.7%
same,inhibition,"[16]; single agent, at 5 µM",-6.82%
same,inhibition,[17]; at 0.5 µM,-22.2% (inactive)
same,inhibition,"[17]; measured here: BGB combination, at 0.5 µM",-22.9%
same,inhibition,"[17]; measured here: BGB combination, at 5 µM",-18.9%
same,inhibition,"[17]; measured here: cisplatin combination, at 0.5 µM",-40%
same,inhibition,"[17]; measured here: cisplatin combination, at 5 µM",-24.1%
same,inhibition,[18]; at 0.5 µM,-16.4% (inactive)
same,inhibition,"[18]; cisplatin combination, at 0.5 µM",-9.55%
same,inhibition,"[18]; cisplatin combination, at 5 µM",-48%
same,inhibition,"[18]; measured here: BGB IC40 combination 0.05 uM, at 0.05 µM",-9.91%
same,inhibition,"[18]; single agent, at 5 µM",-11.1%
same,inhibition,[19]; at 0.5 µM,-11% (inactive)
same,inhibition,"[19]; cisplatin combo, at 5 µM",17.9%
same,inhibition,"[19]; measured here: BGB IC40 combination, at 0.05 µM",-6.4%
same,inhibition,[19]; [24],-1.6%
same,inhibition,"[19]; single agent, at 5 µM",-15.2%
same,inhibition,[20]; at 0.5 µM,-17.9% (inactive)
same,inhibition,[20]; [22],-18.6%
same,inhibition,[20]; [23],-17.5%
same,inhibition,"[20]; single agent, at 0.05 µM",-2.38%
same,inhibition,"[20]; single agent, at 5 µM",22.5%

# Source: PubChem BioAssay
